Laboratory results from PubChem BioAssay AID1159580 (chemical genetic matrix, 2015).
Values joined by “and” are separate entries in the source; they are usually repeats but may differ in a detail not shown here. Equal values may be shown once. Among all 5,500 compounds or so, about 2,000 (36%) were called active. Another 18% or so got no clear call; they are omitted. No stated cut-off is given here; in the data, active means normalized growth mostly below about 0.91 (no sharp cut-off); inconclusive means no clear call, values can overlap the other calls; inactive means mostly above about 0.92. The list shows a part of the results.

Assay: chemical genetic growth profiling, strain panel (AID 1159580);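 further: tested at 20 µM; growth read once vehicle control cultures reached saturation at 30 °C; 1 = growth at the plate median or of vehicle wells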
Settings: S. cerevisiae deletion strains, growth OD

Measured: normalized growth

CCC1(c2ccc(N)cc2)CCC(=O)NC1=O (configuration not stated)
active: locus YGL240W, strain doc1, stronger effect = lower value 0.876
inactive: locus YAL021C, strain ccr4, stronger effect = lower value 0.981 | locus YAL026C, strain drs2, stronger effect = lower value 0.971 | locus YAL030W, strain snc1, stronger effect = lower value 0.969 | locus YAL040C, strain CLN3, stronger effect = lower value 0.987 | locus YBL061C, strain skt5, stronger effect = lower value 0.968 | locus YBR009C, strain hhf1, stronger effect = lower value 0.984 | locus YBR021W, strain FUR4, stronger effect = lower value 1.01 | locus YBR023C, strain chs3, stronger effect = lower value 0.979 | locus YBR171W, strain sec66, stronger effect = lower value 0.957 | locus YBR229C, strain ROT2, stronger effect = lower value 0.995 | locus YBR231C, strain swc5, stronger effect = lower value 0.943 | locus YBR279W, strain paf1, stronger effect = lower value 0.988 | locus YCL011C, strain gbp2, stronger effect = lower value 0.984 | locus YCL016C, strain dcc1, stronger effect = lower value 0.994 | locus YCL029C, strain bik1, stronger effect = lower value 1 | locus YCL069W, strain vba3, stronger effect = lower value 0.956 | locus YCR088W, strain abp1, stronger effect = lower value 0.974 | locus YDL005C, strain med2, stronger effect = lower value 0.955 | locus YDL035C, strain GPR1, stronger effect = lower value 1.04 | locus YDL040C, strain nat1, stronger effect = lower value 0.978 | locus YDL074C, strain BRE1, stronger effect = lower value 0.994 | locus YDL101C, strain DUN1, stronger effect = lower value 1.01 | locus YDL134C, strain PPH21, stronger effect = lower value 1.02 | locus YDL185W, strain tfp1, stronger effect = lower value 1.01 | locus YDL192W, strain arf1, stronger effect = lower value 0.996 | locus YDR001C, strain nth1, stronger effect = lower value 0.96 | locus YDR069C, strain doa4, stronger effect = lower value 0.962 | locus YDR101C, strain arx1, stronger effect = lower value 1.01 | locus YDR137W, strain rgp1, stronger effect = lower value 1.06 | locus YDR150W, strain NUM1, stronger effect = lower value 1 | locus YDR159W, strain sac3, stronger effect = lower value 0.979 | locus YDR162C, strain NBP2, stronger effect = lower value 1.03 | locus YDR195W, strain ref2 0.926 | locus YDR297W, strain sur2, stronger effect = lower value 0.973 | locus YDR318W, strain mcm21, stronger effect = lower value 0.991 | locus YDR334W, strain swr1, stronger effect = lower value 0.964 | locus YDR335W, strain msn5, stronger effect = lower value 0.959 | locus YDR363W, strain ESC2, stronger effect = lower value 1.01 | locus YDR388W, stronger effect = lower value 0.999 | locus YDR392W, strain spt3, stronger effect = lower value 1.02 | locus YDR502C, strain sam2, stronger effect = lower value 0.999 | locus YEL003W, strain gim4, stronger effect = lower value 0.957 | locus YEL037C, strain rad23, stronger effect = lower value 0.951 | locus YEL061C, strain CIN8 (second series), stronger effect = lower value 0.961 | locus YEL061C, strain CIN8, stronger effect = lower value 1.01 | locus YER002W, strain NOP16, stronger effect = lower value 0.977 | locus YER015W, strain faa2, stronger effect = lower value 0.966 | locus YER016W, strain bim1, stronger effect = lower value 0.987 | locus YER110C, stronger effect = lower value 0.993 | locus YER111C, strain swi4, stronger effect = lower value 0.968 | locus YER155C, strain BEM2 (second series), stronger effect = lower value 0.878 | locus YER155C, strain BEM2, stronger effect = lower value 0.999 | locus YER167W, strain BCK2, stronger effect = lower value 1 | locus YFR010W, strain ubp6, stronger effect = lower value 0.945 | locus YGL078C, strain dbp3, stronger effect = lower value 0.992 | locus YGL086W, strain mad1, stronger effect = lower value 0.994 | locus YGL167C, strain pmr1, stronger effect = lower value 0.961 | locus YGL173C, strain kem1, stronger effect = lower value 0.936 | locus YGL227W, strain vid30, stronger effect = lower value 0.976 | locus YGL248W, strain PDE1, stronger effect = lower value 0.999 | locus YGL253W, strain hxk2, stronger effect = lower value 0.967 | locus YGR078C, strain PAC10, stronger effect = lower value 0.997 | locus YGR135W, strain pre9, stronger effect = lower value 0.991 | locus YGR252W, strain gcn5, stronger effect = lower value 0.992 | locus YHR013C, strain ard1, stronger effect = lower value 0.956 | locus YHR027C, strain rpn1, stronger effect = lower value 0.981 | locus YHR030C, strain SLT2, stronger effect = lower value 1 and 0.997 | locus YHR079C, strain IRE1 (second series), stronger effect = lower value 0.995 | locus YHR079C, strain IRE1, stronger effect = lower value 1.04 | locus YHR094C, strain hxt1, stronger effect = lower value 0.995 | locus YHR129C, strain ARP1, stronger effect = lower value 0.999 | locus YHR142W, strain chs7, stronger effect = lower value 0.932 | locus YHR200W, strain rpn10, stronger effect = lower value 0.999 | locus YIL066C, strain RNR3, stronger effect = lower value 1.03 | locus YIL073C, strain SPO22, stronger effect = lower value 1.03 | locus YIL125W, strain kgd1, stronger effect = lower value 0.998 | locus YIR030C, strain dcg1, stronger effect = lower value 0.995 | locus YJL092W, strain hpr5, stronger effect = lower value 0.952 | locus YJL095W, strain BCK1 (second series), stronger effect = lower value 0.97 | locus YJL095W, strain BCK1, stronger effect = lower value 0.995 and 1.03 | locus YJL115W, strain asf1, stronger effect = lower value 0.949 | locus YJL129C, strain trk1, stronger effect = lower value 0.928 | locus YJL134W, strain LCB3, stronger effect = lower value 1 | locus YJL154C, strain vps35, stronger effect = lower value 0.967 | locus YJL164C, strain tpk1, stronger effect = lower value 0.998 | locus YJL166W, strain qcr8, stronger effect = lower value 0.913 | locus YJL168C, strain set2, stronger effect = lower value 0.988 | locus YJL187C, strain SWE1 (second series), stronger effect = lower value 0.993 | locus YJL187C, strain SWE1, stronger effect = lower value 0.959 | locus YJR043C, strain POL32, stronger effect = lower value 1.02 | locus YJR066W, strain TOR1, stronger effect = lower value 0.973
